Among the data in ChEMBL document CHEMBL3988442, “University of Dundee, Small-Polar-MMV Screening Library” (2021) are Percent Effect values, retold here.

The structures appear in SMILES notation.

In one assay the test system is Trypanosoma cruzi. As to the kind of experiment: Trypanosoma cruzi phosphomannomutase and mannose-1-phosphate guanylyltransferase assay. On the set-up: scale not given: direction of the effect not stated beside the values. The conditions noted are these: 10 µM. It is filed as functional.
`Cc1nc(CO[C@@H]2CN(Cc3cnn(C)c3)[C@@H]3COC[C@@H]32)cs1`: the Percent Effect is -2.58%.

For the compound `CC(=O)N1CCN(Cc2csc(-c3cnn(C)c3)n2)CC1`, the Percent Effect stood at 9.21%.

On to `CC1CN(CC(=O)Nc2nncs2)CCN1c1nccs1` (stereo not drawn), for which the Percent Effect is -5.29%.

Turning to `CC(OCC1CC1)C(=O)N1CCCN(Cc2cnn(C)c2)CC1` (stereo not drawn), the Percent Effect is -1.95%.

For `O=S(=O)(CCNCc1cccc2c1OCCO2)N1CCOCC1`, the Percent Effect is -0.965%.

On to `Cc1ccccc1[C@@H]1CN(C(=O)c2ccc3[nH]nnc3c2)C[C@H]1C(=O)O`, for which the Percent Effect is -5.75%.

Turning to `CC1CCN(C(CNC(=O)CCn2cccn2)c2cccs2)CC1` (stereo not drawn), the Percent Effect turned out to be 2.82%.

Turning to `Cc1ccc(NC2CCN(C(=O)COCC(F)(F)F)CC2)nn1`, the Percent Effect was -1.95%.

With `Cn1cc(CN2CCCC3(CCN(c4nncs4)C3)C2)cn1` (stereo not drawn), the Percent Effect is -2.83%.

On to `Cc1nc(Cn2nc(C3CCNCC3)n(Cc3ccccc3)c2=O)no1`, for which the Percent Effect was -4.25%.

Consider `CC(C)(C)c1cnc(CN2CCC(c3ccnn3CCO)CC2)o1`, for which the Percent Effect stood at 7.46%.

On to `Cc1nc(COC[C@@H]2CC[C@H]3[C@H](CCN3c3ncccn3)O2)cs1`, for which the Percent Effect was -0.394%.

`CC(=O)N(Cc1ncc(C)o1)C1CCN(Cc2noc(C)n2)C1` (stereo not drawn): the Percent Effect amounted to 6.76%.

`Cc1cc(CN(C)C2CCCN(Cc3noc(C4CC4)n3)C2)no1` (stereo not drawn): the Percent Effect is -9.62%.

For the compound `COCC1CN(C(=O)C2=CCCCC2)Cc2cnn(CC3CC3)c21` (stereo not drawn), the Percent Effect came to 1.48%.

Turning to `CC(=O)N1CCCN(C(=O)NCCc2ccc(Cl)s2)CC1`, the Percent Effect was found to be 2.97%.

Turning to `CCc1nnc(CN(C)c2nc(C3CCCC3)nc3c2cnn3C)o1`, the Percent Effect came out at 3.79%.

As to `COc1ccc(-c2cc(C3CCCCCN3S(=O)(=O)N(C)C)on2)cc1` (stereo not drawn), the Percent Effect turned out to be 4.54%.

On to `O=C(N[C@@H]1CN(Cc2ccccc2)C[C@@H]2CCCO[C@@H]21)C1CC1`, for which the Percent Effect is -2.32%.

With `CS(=O)(=O)NCCCNC(=O)c1cccnc1O`, the Percent Effect was determined as 1.76%.

As for `Fc1ccc(CNCC2OCCc3cn(CC4CC4)nc32)cc1` (stereo not drawn), the Percent Effect stood at 2.05%.

With `O=C(c1cccnc1-n1cncn1)N1CCN(CC2CC2)CC1`, the Percent Effect was 5.79%.

For the compound `COc1ccccc1OC1(C(=O)O)CCN(c2nccnc2C)CC1`, the Percent Effect turned out to be 1.19%.

Consider `Cc1csc(CNC(=O)NCCc2ccc3c(c2)OCCO3)n1`, for which the Percent Effect is 7.93%.

As for `CCOCC(O)CN1CCN(C(=O)CC(C)(C)C)CC1` (stereo not drawn), the Percent Effect is -1.98%.

As to `CN1C(=O)C(c2cccnc2)CC12CCN(C(=O)c1cccn1C)CC2` (stereo not drawn), the Percent Effect was 0%.

Consider `Cc1ccc(S(=O)(=O)N2C[C@H]3C[C@H](NC(=O)c4ccn(C)n4)[C@H]3C2)cc1`, for which the Percent Effect was -0.395%.

As for `CN(Cc1ccc(F)cc1)C(=O)NCc1nnc2n1CCCCC2`, the Percent Effect came to 10.5%.

With `O=C(Nc1cc(C(F)(F)F)c[nH]c1=O)N1CCCSCC1`, the Percent Effect was -3.37%.

As to `c1cc(CN2CCN(Cc3cscn3)CC2)cs1`, the Percent Effect is -2.25%.

On to `Cc1noc([C@@H]2C[C@H]3OCC[C@H]3N(S(=O)(=O)c3cccnc3)C2)n1`, for which the Percent Effect was 5.75%.

Consider `CCn1cnnc1C1CCN(C(=O)c2ccccc2OC)CC1`, for which the Percent Effect is -4.68%.

In the case of `O=C(c1ccccc1-c1ccccc1)N1CCOC2(CNCCOC2)C1` (stereo not drawn), the Percent Effect stood at 0%.

Consider `COc1ccc(C(=O)N(C)Cc2cccc(C#N)c2)c(OC)c1OC`, for which the Percent Effect was 1.95%.

On to `CNC(=O)[C@@]12CCCN(c3ncccn3)[C@@H]1CN(C(=O)NC(C)C)C2`, for which the Percent Effect is -0.296%.

For `O=C1CC(NCc2ccncc2)CN1Cc1cccc(F)c1` (stereo not drawn), the Percent Effect was -2.9%.

On to `CS(=O)(=O)NC[C@@H]1OC[C@H]2CN(C(=O)c3ccc[nH]3)CC[C@H]21`, for which the Percent Effect was -18.5%.

`Cc1nccn1C1CCCN(C(=O)c2cc3ccccc3[nH]2)C1` (stereo not drawn): the Percent Effect is -2.74%.

Consider `CS(=O)(=O)N1CCC(O)(Cn2c(C3CC3)nc3ccccc3c2=O)CC1`, for which the Percent Effect was -4.35%.

The target of a further assay is T1, Arginase-2, mitochondrial (Homo sapiens) (UniProt P78540).
T1 sequence (whole entry): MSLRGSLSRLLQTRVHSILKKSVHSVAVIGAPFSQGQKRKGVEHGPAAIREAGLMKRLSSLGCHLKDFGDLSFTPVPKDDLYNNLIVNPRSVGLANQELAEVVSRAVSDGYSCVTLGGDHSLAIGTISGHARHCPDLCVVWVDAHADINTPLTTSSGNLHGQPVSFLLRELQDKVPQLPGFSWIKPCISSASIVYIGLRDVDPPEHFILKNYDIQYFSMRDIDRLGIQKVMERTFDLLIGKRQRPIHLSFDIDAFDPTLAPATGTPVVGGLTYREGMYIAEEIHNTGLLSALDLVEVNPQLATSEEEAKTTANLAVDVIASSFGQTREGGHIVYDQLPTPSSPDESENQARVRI
Briefly: in vitro enzyme assay to detect the production of urea directly proportional to the activity of Arginase II. On the set-up: scale not given: in the data most compounds retested in dose-response had high values. The conditions noted are these: 33.3 µM. It counts as functional.
Take `Cc1nc(CO[C@@H]2CN(Cc3cnn(C)c3)[C@@H]3COC[C@@H]32)cs1`: the Percent Effect is 1.6%.

In the case of `CC(=O)N1CCN(Cc2csc(-c3cnn(C)c3)n2)CC1`, the Percent Effect was -1.53%.

Consider `CC1CN(CC(=O)Nc2nncs2)CCN1c1nccs1` (stereo not drawn), for which the Percent Effect is 0.924%.

On to `CC(OCC1CC1)C(=O)N1CCCN(Cc2cnn(C)c2)CC1` (stereo not drawn), for which the Percent Effect is -9.25%.

For the compound `O=S(=O)(CCNCc1cccc2c1OCCO2)N1CCOCC1`, the Percent Effect is -0.476%.

In the case of `Cc1ccccc1[C@@H]1CN(C(=O)c2ccc3[nH]nnc3c2)C[C@H]1C(=O)O`, the Percent Effect was 0.399%.

As to `CC1CCN(C(CNC(=O)CCn2cccn2)c2cccs2)CC1` (stereo not drawn), the Percent Effect amounted to 8.85%.

As for `Cc1ccc(NC2CCN(C(=O)COCC(F)(F)F)CC2)nn1`, the Percent Effect was -2.37%.

With `Cn1cc(CN2CCCC3(CCN(c4nncs4)C3)C2)cn1` (stereo not drawn), the Percent Effect is -1.24%.

In the case of `Cc1nc(Cn2nc(C3CCNCC3)n(Cc3ccccc3)c2=O)no1`, the Percent Effect is -4.29%.

On to `CC(C)(C)c1cnc(CN2CCC(c3ccnn3CCO)CC2)o1`, for which the Percent Effect is -3.42%.

For the compound `Cc1nc(COC[C@@H]2CC[C@H]3[C@H](CCN3c3ncccn3)O2)cs1`, the Percent Effect turned out to be 4.89%.

`CC(=O)N(Cc1ncc(C)o1)C1CCN(Cc2noc(C)n2)C1` (stereo not drawn): the Percent Effect was -3.16%.

`Cc1cc(CN(C)C2CCCN(Cc3noc(C4CC4)n3)C2)no1` (stereo not drawn): the Percent Effect was -1.8%.

Regarding `COCC1CN(C(=O)C2=CCCCC2)Cc2cnn(CC3CC3)c21` (stereo not drawn), the Percent Effect is -4.52%.

Regarding `CC(=O)N1CCCN(C(=O)NCCc2ccc(Cl)s2)CC1`, the Percent Effect is -4.95%.

As for `CCc1nnc(CN(C)c2nc(C3CCCC3)nc3c2cnn3C)o1`, the Percent Effect was determined as 2.65%.

Regarding `COc1ccc(-c2cc(C3CCCCCN3S(=O)(=O)N(C)C)on2)cc1` (stereo not drawn), the Percent Effect was -1.16%.

Turning to `O=C(N[C@@H]1CN(Cc2ccccc2)C[C@@H]2CCCO[C@@H]21)C1CC1`, the Percent Effect is -49.3%.

As to `CS(=O)(=O)NCCCNC(=O)c1cccnc1O`, the Percent Effect is 1.25%.

As to `Fc1ccc(CNCC2OCCc3cn(CC4CC4)nc32)cc1` (stereo not drawn), the Percent Effect was -4.78%.

Regarding `O=C(c1cccnc1-n1cncn1)N1CCN(CC2CC2)CC1`, the Percent Effect came out at 1.91%.

In the case of `COc1ccccc1OC1(C(=O)O)CCN(c2nccnc2C)CC1`, the Percent Effect is -5.19%.

Turning to `Cc1csc(CNC(=O)NCCc2ccc3c(c2)OCCO3)n1`, the Percent Effect is -3.58%.

As for `CCOCC(O)CN1CCN(C(=O)CC(C)(C)C)CC1` (stereo not drawn), the Percent Effect amounted to 0.401%.

Regarding `CN1C(=O)C(c2cccnc2)CC12CCN(C(=O)c1cccn1C)CC2` (stereo not drawn), the Percent Effect was 4.48%.

Turning to `Cc1ccc(S(=O)(=O)N2C[C@H]3C[C@H](NC(=O)c4ccn(C)n4)[C@H]3C2)cc1`, the Percent Effect is -3.48%.

For `CN(Cc1ccc(F)cc1)C(=O)NCc1nnc2n1CCCCC2`, the Percent Effect is -6.08%.

As for `O=C(Nc1cc(C(F)(F)F)c[nH]c1=O)N1CCCSCC1`, the Percent Effect came out at 2.85%.

Turning to `c1cc(CN2CCN(Cc3cscn3)CC2)cs1`, the Percent Effect was 4%.

For `Cc1noc([C@@H]2C[C@H]3OCC[C@H]3N(S(=O)(=O)c3cccnc3)C2)n1`, the Percent Effect was -5.19%.

On to `CCn1cnnc1C1CCN(C(=O)c2ccccc2OC)CC1`, for which the Percent Effect is -2.13%.

For `O=C(c1ccccc1-c1ccccc1)N1CCOC2(CNCCOC2)C1` (stereo not drawn), the Percent Effect was 4.76%.

In the case of `COc1ccc(C(=O)N(C)Cc2cccc(C#N)c2)c(OC)c1OC`, the Percent Effect is -2.08%.

As for `CNC(=O)[C@@]12CCCN(c3ncccn3)[C@@H]1CN(C(=O)NC(C)C)C2`, the Percent Effect was determined as 1.94%.

For `O=C1CC(NCc2ccncc2)CN1Cc1cccc(F)c1` (stereo not drawn), the Percent Effect was -2.86%.

As for `CS(=O)(=O)NC[C@@H]1OC[C@H]2CN(C(=O)c3ccc[nH]3)CC[C@H]21`, the Percent Effect is -44.3%.

`Cc1nccn1C1CCCN(C(=O)c2cc3ccccc3[nH]2)C1` (stereo not drawn): the Percent Effect is 0.76%.

As for `CS(=O)(=O)N1CCC(O)(Cn2c(C3CC3)nc3ccccc3c2=O)CC1`, the Percent Effect was -0.232%.
